# HPGD inh: HPGD (human) dehydrogenase inhibition | Potency, µM, usual class: inhibitors | purified HPGD, NADH fluorescence kinetic, PGE2 substrate | 150,000 tested, 4.3% active | P15428 | AID 894; active means well fitted inhibition curve with a large enough effect, not every such curve was filed as active; inconclusive means small, poorly fitted or top-dose-only effect, or another doubt; inactive means no such curve, though single readings can be large or run the other way
# Target sequence (P15428 whole entry, looked up): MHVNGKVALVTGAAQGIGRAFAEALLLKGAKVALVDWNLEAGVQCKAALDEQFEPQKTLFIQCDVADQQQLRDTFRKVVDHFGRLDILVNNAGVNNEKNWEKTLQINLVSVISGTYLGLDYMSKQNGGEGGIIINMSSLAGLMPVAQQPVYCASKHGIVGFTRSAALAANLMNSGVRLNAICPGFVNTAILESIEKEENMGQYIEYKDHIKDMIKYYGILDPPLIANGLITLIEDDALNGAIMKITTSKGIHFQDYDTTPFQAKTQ
#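 20 nM HPGD preincubated 15 min at room temperature with compound in 50 mM Tris-HCl pH 8, 0.01% Tween 20. Started with 1 mM NAD+ and 30 uM prostaglandin E2; NADH fluorescence (360/450 nm) read 5 times over 30-s intervals, last minus first.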
# ALDH1A1 block: ALDH1A1 (human) enzyme inhibition. P00352. 220,000 tested, 7.3% active. AID 1030. Potency, µM (doses to about 75.3 µM), hits mostly inhibitors. Purified ALDH1A1, NADH fluorescence, propionaldehyde substrate; active means well fitted inhibition curve with a large enough effect, not every such curve was filed as active; inconclusive means small, poorly fitted or top-dose-only effect, or another doubt; inactive means no such curve, though single readings can be large or run the other way
# Target sequence (P00352 whole entry, looked up): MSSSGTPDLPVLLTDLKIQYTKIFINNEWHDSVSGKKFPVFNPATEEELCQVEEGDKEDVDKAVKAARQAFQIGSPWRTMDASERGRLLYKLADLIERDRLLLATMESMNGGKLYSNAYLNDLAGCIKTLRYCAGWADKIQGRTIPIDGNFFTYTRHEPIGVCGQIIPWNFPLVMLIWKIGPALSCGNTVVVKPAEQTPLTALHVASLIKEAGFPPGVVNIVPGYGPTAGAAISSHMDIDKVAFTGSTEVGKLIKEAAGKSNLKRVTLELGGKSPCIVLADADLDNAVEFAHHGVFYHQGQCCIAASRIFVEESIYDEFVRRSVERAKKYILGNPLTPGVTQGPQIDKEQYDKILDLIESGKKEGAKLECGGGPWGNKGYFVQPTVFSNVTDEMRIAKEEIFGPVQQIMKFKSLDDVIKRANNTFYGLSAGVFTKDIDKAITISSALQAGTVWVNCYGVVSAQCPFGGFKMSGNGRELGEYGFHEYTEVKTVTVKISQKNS
# HTT ATP protect: Huntington cell model cytoprotection by ATP luminescence. 230,000 tested, 0.14% active. Potency, µM (top dose mostly 56.4 µM), usual class: activators. PC12 HTT-Q103 induced, cytoprotection, ATP luminescence, 40 h; further: nearly all actives have a fitted effect of over 45% in size
#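 Huntington model: PC12 line, ecdysone-inducible HTTQ103 exon1–GFP, tebufenozide 100 nM. Test articles in a dose series. Endpoint luminescence from cellular ATP.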
# LMNA splice mod: changes lamin A minigene splicing in HeLa cells; HeLa LMNA splicing GFP/RFP minigene ratio, 48 h; Potency, µM (titrated, usually from 46.1 µM), hits mostly inhibitors; 200,000 tested, 0.01% active; AID 1487; active means well fitted inhibition curve with a large enough effect in the signal ratio, with a control signal flat, not every such curve was filed as active; inconclusive means small, poorly fitted or top-dose-only effect, or effect the other way, or a change in a side signal; the % refers to the signal ratio
#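 S3 HeLa stable clones carrying a lamin A-EGFP splicing minigene plus DsRed2 were seeded at 600 cells/well in Opti-MEM with 2% FBS, pin-dosed and incubated 48 h at 37°C. Acumen cytometry (488 nm) gave the GFP/RFP total-intensity ratio.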
# HttQ103 aggreg: mutant huntingtin aggregation inhibition. PC12 HttQ103-GFP aggregates, Acumen cytometry, 40 h. Potency, µM (top dose mostly 46.1 µM), most hits filed as inhibitors. 220,000 tested, 1.1% active; further: nearly all actives have a fitted effect of over 60% in size
#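 Aggregates are detected as GFP objects 1–25 µm with signal 6 STDEV over background in lysates of induced PC12 cells. These carry Huntingtin exon 1 with 103 glutamines fused to GFP under an ecdysone promoter; compounds titrated.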
# Hits are given with their value; i = inactive; ? = inconclusive; nt = no result given; [ ] = remark or other dose. Sampled rows, rich in hits. Any-hit rate of the full collection: about 8.8%. Unless noted, the call rests on the fitted dose curve; in most records, active means well fitted curve in the direction sought with a large enough effect; inconclusive means small, poorly fitted or top-dose-only effect, or another doubt; inactive means no such curve, though single readings can be large; an effect the other way counts as inactive or inconclusive.
SMILES,HPGD inh,ALDH1A1 block,HTT ATP protect,LMNA splice mod,HttQ103 aggreg
COc1ccc(C(=O)CCN2CCN(c3ccccc3F)CC2)cc1,nt,0.13µM,i,nt,i
CC1CCCCN1C(=O)CSc1nc2cc3c(cc2c(=O)n1Cc1ccc2c(c1)OCO2)OCO3 (stereo not given),i,22µM,i[0.074 µM],i,i
Cc1nc2ccc(S(=O)(=O)N(CC(=O)Nc3cccc(F)c3)Cc3ccccc3)cc2s1,nt,nt,nt,i,nt
COc1ccc(-n2c(SCCC#N)nnc2-c2cc(Cl)ccc2OC)cc1Cl,20µM,i,i,?,i
O=C(COc1ccccc1[N+](=O)[O-])N/N=C/c1ccc(O)c([N+](=O)[O-])c1,nt,25µM,i[10 µM],i,i
Cc1ccc(C2CC(c3cccs3)=NN2C(=O)CSC2=NN3CCCC(=O)N=C3S2)cc1 (stereo not given),i,28µM,i[10 µM],?,i
COc1ccccc1N1CCN(C[C@@H](C(=O)NC(C)(C)C)c2ccccc2)CC1,i,25µM,i[1.9 µM],nt,nt
O=C(c1ccc2ccccc2c1)C1CCCN(C(=O)c2noc3c2CCCC3)C1 (stereo not given),nt,14µM,nt,nt,nt
O=C(Nc1cc(C(F)(F)F)ccc1Cl)C(Sc1nnc(-c2cccs2)o1)c1ccccc1 (stereo not given),nt,1µM,i[10 µM],?,i
COCCNC(=O)c1ccc2c(c1)nc(C)n2-c1cccc(F)c1,7.1µM,i,i,i,i[9.22 µM]
CCOC(=O)C1(CC2CCCCO2)CCN(S(=O)(=O)c2ccc(OC)cc2)CC1 (stereo not given),nt,i,i[10 µM],nt,i[9.22 µM]
CN(C)S(=O)(=O)c1ccc(NC(=O)c2cccnc2)cc1,i,i,i,i,i[9.22 µM]
CC1CCCCN1c1ncnc2ccccc12 (stereo not given),i,i,i,?,10µM
COc1cc(NC(=S)NC(=O)c2cc(C)cc(C)c2)ccc1NC(=O)c1cccs1,i,14µM,i[10 µM],i,i
Cc1cc(C)cc(-n2ccn(CC(=O)Nc3cc(C)ccc3C)c(=O)c2=O)c1,nt,nt,nt,i,nt
CC1(c2ccccc2)CC(C)(C)N2C(=O)C(=O)c3cccc1c32 (stereo not given),nt,0.5µM,i[10 µM],i,i[9.22 µM]
CCCCN(CC)S(=O)(=O)c1ccc(C(=O)Nc2nnc(COC)o2)cc1,i,i,i,i,?
CCOc1ccc(NC(=O)CN2CCN(CC(=O)c3ccc(OC)c(OC)c3)CC2)cc1,i,7.1µM,i[0.074 µM],i,i
O=C(CNC(=O)c1ccccc1Br)N/N=C/c1cc(Br)ccc1O,nt,i,i,nt,3.5µM
O=C1c2ccccc2C(=O)N1Nc1ccccc1,i,i,i,i,i
Cc1c(NN=C(C#N)C#N)c(=O)n(-c2ccccc2)n1C,nt,3.5µM,i,i,i
CCCn1c(SCC(=O)c2ccc3c(c2)NC(=O)CO3)nc2ccccc21,i,3.2µM,nt,?,i
CCOC(=O)C1=C(c2ccccc2)N=C2SCC(=O)N2C1c1ccc2c(c1)OCO2 (stereo not given),i,12.6µM,i,i,i
Cc1ccccc1CNC(=O)c1ccccc1,15.8µM,?,i,i,i[1.84 µM]
Cc1cc(Nc2ccccc2)nc(NCc2ccccc2)n1,i,i,i[10 µM],?,6.3µM
SMILES,HPGD inh,ALDH1A1 block,HTT ATP protect,LMNA splice mod,HttQ103 aggreg
COc1ccc2nc(SCC(=O)N3CCN(c4ccc(F)cc4)CC3)c(C#N)cc2c1,i,7.9µM,i[1.9 µM],i,i
COC(=O)c1cc(C(=O)Nc2ccc(S(=O)(=O)NC(C)(C)C)cc2)cc([N+](=O)[O-])c1,18µM,14µM,i[10 µM],i,i
COc1cc(C(=O)OC2CSCC2NC(=O)c2ccccc2)cc(OC)c1OC (stereo not given),nt,i,i[10 µM],i,i[9.22 µM]
FC(F)(F)c1cnc(-c2cnc(-c3ccncc3)nc2)c(Cl)c1,nt,18µM,i,i[9.22 µM],?
C[C@]12CC[C@H]3c4ccc(O)cc4CC[C@@H]3[C@H]1C/C(=N/O)[C@H]2O,i,i[13.5 µM],i[10 µM],nt,nt
Cn1c(=O)cc(SCC(=O)Nc2ccc3c(c2)OCO3)c2ccccc21,nt,i,i,i,i
Cc1c(C#N)c(NC(=O)CCl)n(Cc2ccc(F)cc2)c1C,nt,?,i,nt,6.3µM
COc1cccc(CSc2nc3ccccc3c3nc(CCn4c(C)nc5ccccc54)nn23)c1,nt,nt,nt,i,nt
Cc1cccc(C)c1N1CC(=O)N(c2c(C)cccc2C)CC1=O,i,i,i,i[0.0737 µM],i
Cc1ccc(C(=O)/C=C/C(=O)O)cc1,?,0.447µM,i[10 µM],?,?
COc1ccc(S(=O)(=O)Nc2nnc(C(C)(C)C)s2)cc1,10µM,10µM,i[10 µM],i,i
O=C(O)c1ccc(/C=C2\SC(=S)N(Nc3ccccc3)C2=O)cc1,nt,nt,i[10 µM],nt,i[9.22 µM]
CCc1ccc(C2=C(C)C(N3CCC(C(=O)NCc4ccccc4)CC3)=NS2(=O)=O)cc1,nt,nt,nt,i,nt
O=C(c1cnn(C(=O)COc2ccc(Cl)cc2)c1)c1ccccc1O,i,4.5µM,i[10 µM],i,i
CS(=O)(=O)Nc1ccc(S(=O)(=O)N2CCCC2)cc1,nt,?,i[10 µM],i,i[9.22 µM]
Nc1cccn2c(-c3ccc(Cl)cc3)cnc12,nt,28µM,i,i[9.22 µM],i
COc1ccc(-n2cc(-c3ccccc3)c3c(N4CC(C)OC(C)C4)ncnc32)cc1 (stereo not given),nt,?,i,nt,?
CCOC(=O)C1CCCN(Cc2cc(Br)c(OC)cc2OC)C1 (stereo not given),i,?,i,i,i
C=CCN1C(=O)C(CC(=O)Nc2ccc(OC)cc2)SC1=Nc1ccc(S(N)(=O)=O)cc1 (stereo not given),nt,7.9µM,i,nt,i
CN(C(=O)Nc1cn(C)c(=O)c2ccccc12)c1ccccc1,nt,nt,nt,i,nt
CN(C)S(=O)(=O)c1ccc2c(c1)c(=O)c(C(=O)NCCCN1CCCCCC1)cn2C,i,15µM,i[10 µM],i,i
CC(C)NC(C(=O)Nc1cc(Cl)cc(Cl)c1)c1ccccc1 (stereo not given),i,11µM,i,i,i
COc1ccccc1N1CCN(C(=O)c2ccccc2Oc2ccccc2)CC1,i,0.56µM,i,i,i
COc1ccc(NC(=O)CN2CCN(CC(=O)Nc3ccc(OC)c(OC)c3)CC2)cc1,i,?,i,i,i
Cc1sc(NC(=O)c2ccco2)nc1-c1ccc2c(c1)CC(C)N2C(=O)C1CC1 (stereo not given),?,?,i,?,15.8µM
SMILES,HPGD inh,ALDH1A1 block,HTT ATP protect,LMNA splice mod,HttQ103 aggreg
CC1(C)Cc2ccccc2C(NNC(=O)c2ccccc2)=N1,nt,i,i,nt,i
O=C(c1cccc(F)c1)N1CCCN(C(=O)c2cccc(F)c2)CC1,i,i,i[10 µM],i,i
O=C(CN1CCOCC1)Nc1ccccc1-c1ccccc1,i,14µM,i,i,i
c1coc(-c2nnc3sc(Cc4cccs4)nn23)c1,?,20µM,i[10 µM],i,?
Cc1c(C(N)=O)cc([N+](=O)[O-])cc1[N+](=O)[O-],i,i,?,?,i
Fc1ccc(Nc2nc(-c3ccncc3)cs2)cc1,nt,i,?,?,i
Cc1c(C2C(C#N)=C(N)N(c3ccccc3C#N)C3=C2C(=O)CCC3)cnn1C (stereo not given),i,i,i[0.074 µM],i,i
CCN(c1cccc(C)c1)S(=O)(=O)c1nnc(NC(=O)C2CCCCC2)s1,nt,nt,nt,i,nt
CCOc1ccc(NC(=O)c2c(NCc3cccnc3)sc3c2CCC(C)C3)cc1 (stereo not given),nt,nt,nt,i,nt
COc1cccc(-c2csc(N3CCN(C(=S)Nc4ccccc4)CC3)n2)c1,i,i,i,i[0.0737 µM],i

# Screening data (PubChem BioAssay)
